Hits are enriched below; roughly 0.89% of the tested compounds scored in any of these assays.
L3MBTL1 inh: L3MBTL1 (human) inhibition. Q9Y468. AlphaScreen L3MBTL1–H3K9me1 peptide binding. Potency, µM (titrated, usually from 57.1 µM), actives largely listed as inhibitors. 0.66% of 230,000 active. AID 485360; note: nearly all actives have a fitted effect of over 60% in size
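AlphaScreen proximity signal between nickel-chelate acceptor and streptavidin donor beads (final 10 ug/mL) reports binding of 50 nM L3MBTL1 to 75 nM biotin-H3 K9me1 peptide; complex incubated with compounds 30 min at room temperature; cefsulodin titration as control.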
CtBP-E1A inh: inhibitors of CtBP/E1A interaction; activity change, % (test concentration not listed); AlphaScreen GST-E1A/His-CtBP binding, 1536-well; active compounds read low; 0.49% of 340,000 active; in the data active = activity change below about -65%; inconclusive = mostly about -30% to -63%
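Steps: dispense buffer (Tris pH 8.0, NaCl 300 mM, TCEP 1 mM, BSA, Tween 20); add 5X protein mix (GST-E1A, His-CtBP, 125 nM each); pin 23 nL compound; 2 h at 37 °C, dark; add 5X beads (50 ug/mL); 1 h; read.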
Six1-Eya2 blk: Six1/Eya2 interaction inhibition | 0.56% of 360,000 active | AID 651725 | AlphaScreen GST-Six1/His-Eya2 binding, biochemical; active compounds read low | activity change, % (test concentration not listed) | Q15475+O00167; in the data active = activity change below about -65%; inconclusive = mostly about -30% to -63%
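AlphaScreen with GST-Six1 and His-Eya2 (5X mix: 250 nM and 500 nM), glutathione donor and nickel acceptor beads; buffer 50 mM Tris pH 8.0, 300 mM NaCl, 1 mM TCEP; 1 h at 37 C in the dark.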
Eya2 inh: inhibitors of human Eya2 phosphatase activity; O00167; recombinant Eya2, OMFP fluorescence dephosphorylation (OMFP is methylfluorescein phosphate); Potency, µM (top dose mostly 76.9 µM), hits mostly inhibitors; 0.006% of 330,000 active
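Eya2 protein (added as 0.2 uM solution) was preincubated with compound for 10 min at ambient temperature in 50 mM HEPES pH 7.5, 50 mM NaCl, 5 uM MgCl2, 0.05% BSA, 1 mM DTT. OMFP (added at 50 uM) then reacted 10 min; fluorescence read at 485/525 nm.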
CBFb-RUNX1 inh: inhibitors of human CBF-beta and RUNX1 interaction | AID 1477 | Potency, µM (titrated, usually from 59.8 µM), actives largely listed as inhibitors | AlphaScreen CBFb-His/RUNX1-biotin binding, biochemical | 230,000 tested, under 10 active | Q01196+Q13951
Target sequence (Q01196 whole entry, looked up): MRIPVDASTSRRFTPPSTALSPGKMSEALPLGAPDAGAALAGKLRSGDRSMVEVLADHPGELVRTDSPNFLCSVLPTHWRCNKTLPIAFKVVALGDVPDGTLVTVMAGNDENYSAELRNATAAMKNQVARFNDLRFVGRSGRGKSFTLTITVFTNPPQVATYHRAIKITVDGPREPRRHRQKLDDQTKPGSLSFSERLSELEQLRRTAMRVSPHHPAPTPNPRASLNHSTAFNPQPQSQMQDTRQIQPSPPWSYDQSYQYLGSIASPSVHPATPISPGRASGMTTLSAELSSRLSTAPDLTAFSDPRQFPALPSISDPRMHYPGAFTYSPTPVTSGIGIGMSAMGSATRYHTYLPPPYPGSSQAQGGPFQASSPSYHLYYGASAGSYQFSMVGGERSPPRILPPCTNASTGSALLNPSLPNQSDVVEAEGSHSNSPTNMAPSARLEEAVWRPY
Target sequence (Q13951 whole entry, looked up): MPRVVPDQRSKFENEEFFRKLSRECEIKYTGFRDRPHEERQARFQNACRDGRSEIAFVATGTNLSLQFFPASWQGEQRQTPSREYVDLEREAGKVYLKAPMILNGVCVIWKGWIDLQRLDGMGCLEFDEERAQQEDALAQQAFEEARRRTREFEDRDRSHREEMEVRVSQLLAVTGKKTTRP
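AlphaScreen binding: CBFb-His and RUNX1-biotin (30 nM each) preincubated 20 min, compound added for 15 min, then nickel and streptavidin beads for 90 min, all at room temperature. Disruption of the interaction by any mechanism counts as activity.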
MBNL1-CUG inh: blocks human MBNL1 binding to CUG repeat RNA; 0.036% of 280,000 active; Q9NR56; Potency, µM (series often up to 57.5 µM), most hits filed as inhibitors; TR-FRET MBNL1-His/biotin-(CUG)12 binding, 665/545 ratio; AID 2675; active = well fitted inhibition curve with a large enough effect in the signal ratio, with a control signal flat, not every such curve was filed as active; inconclusive = small, poorly fitted or top-dose-only effect, or effect the other way, or a change in a side signal; inactive = no such curve, though single readings can be large or run the other way; the % refers to the signal ratio
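TR-FRET between His-tagged MBNL1 and biotin-(CUG)12 RNA, detected with Tb anti-His antibody (0.055 ng/ul) and streptavidin-XL665 (5 nM), 60 min at room temperature. Compounds titrated 92 nM to 58 uM; 665/545 nm ratio normalized to buffer and complex controls.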
Numbers stand for hits; [ ] = remark or other dose. Unless noted, calls come from the whole dose curve; as a rule, active = well fitted curve in the direction sought with a large enough effect; inconclusive = small, poorly fitted or top-dose-only effect, or another doubt; inactive = no such curve, though single readings can be large; an effect the other way counts as inactive or inconclusive.

O=C(N/N=C/c1c(O)ccc2ccccc12)C(=O)N1CCCC1 was read as CtBP-E1A inh inconclusive and Six1-Eya2 blk -86.9.
O=C1CSC(=S)N1N=C1CCCCCC1 was read as L3MBTL1 inh inactive, CtBP-E1A inh inactive, Six1-Eya2 blk -80.0, Eya2 inh inactive, CBFb-RUNX1 inh inactive and MBNL1-CUG inh inactive.
For Cc1[nH]n(-c2ccccc2)c(=O)c1/C=N\NC(=O)C1COc2ccccc2O1 (stereo not drawn) the results were L3MBTL1 inh inactive, CtBP-E1A inh -81, Six1-Eya2 blk -89, Eya2 inh inactive, CBFb-RUNX1 inh inconclusive and MBNL1-CUG inh inactive.
`Cc1[nH]c2ccc(C(=O)OC(C)C(=O)NC3(C#N)CCCCC3)cc2c1C` (stereo not drawn) gave L3MBTL1 inh inactive, CtBP-E1A inh inactive, Six1-Eya2 blk inactive and Eya2 inh inactive.
`CC(O)C1CCC2C3CCC4CC(O)CCC4(C)C3C(=O)CC12C` (stereo not drawn) gave CtBP-E1A inh inactive and Six1-Eya2 blk inactive.
For O=c1nccc(N/N=C/c2ccccc2O)[nH]1 the results were CtBP-E1A inh -92.2, Six1-Eya2 blk -75.0, Eya2 inh inactive and MBNL1-CUG inh inconclusive.
For Oc1cccc(C(Nc2nccs2)c2ccc3cccnc3c2O)c1 (stereo not drawn) the results were L3MBTL1 inh inconclusive, CtBP-E1A inh -81, Six1-Eya2 blk -83, Eya2 inh inactive and CBFb-RUNX1 inh inconclusive.
O=C1CCCC(O)=C1C(C#Cc1ccccc1)C1=C(O)CCCC1=O was read as L3MBTL1 inh inactive, CtBP-E1A inh inactive, Six1-Eya2 blk inactive, Eya2 inh inactive, CBFb-RUNX1 inh inactive and MBNL1-CUG inh inactive.
Screening O=[N+]([O-])c1ccccc1N/N=C/c1c[nH]c2ccccc12 returned L3MBTL1 inh inconclusive, CtBP-E1A inh -78.1, Six1-Eya2 blk -84.3, Eya2 inh inactive and MBNL1-CUG inh inconclusive.
For N#C/C(=C\c1ccc(O)c(O)c1)C(=O)N1CCCC1 the results were L3MBTL1 inh inactive, CtBP-E1A inh inactive, Six1-Eya2 blk inactive, Eya2 inh inactive, CBFb-RUNX1 inh inactive and MBNL1-CUG inh inactive.
For CC(=O)c1ccc(NC(=O)COC(=O)c2ccccc2N=Nc2ccc(N(C)C)cc2)cc1 the results were L3MBTL1 inh inconclusive, CtBP-E1A inh inactive, Six1-Eya2 blk -68, Eya2 inh inactive, CBFb-RUNX1 inh inactive and MBNL1-CUG inh inconclusive.
Screening O=C(Cn1nnc(-c2ccccc2)n1)N/N=C/c1cc([N+](=O)[O-])ccc1O returned L3MBTL1 inh inconclusive, CtBP-E1A inh inactive, Six1-Eya2 blk inconclusive, Eya2 inh inactive, CBFb-RUNX1 inh inactive and MBNL1-CUG inh inactive.
CCC(c1nnc(SCC(=O)Nc2cc(C)on2)o1)N(C)C (stereo not drawn) was read as L3MBTL1 inh inactive, CtBP-E1A inh -91, Six1-Eya2 blk inconclusive and Eya2 inh inactive.
For COc1ccccc1/C=C/C(=O)NCC(=O)N/N=C/c1cc(Br)ccc1OC the results were CtBP-E1A inh inconclusive, Six1-Eya2 blk inconclusive, Eya2 inh inactive, CBFb-RUNX1 inh inactive and MBNL1-CUG inh inactive.
Screening Cc1ccc(-c2c3c(nc4sc(C(N)=O)c(N)c24)CCCC3)o1 returned L3MBTL1 inh inactive, CtBP-E1A inh inconclusive, Six1-Eya2 blk inactive, Eya2 inh inactive, CBFb-RUNX1 inh inactive and MBNL1-CUG inh inactive[11.5 µM].
Screening Cc1n(-c2ccccc2)c2ccc(Cl)cc2[n+]1CCO returned L3MBTL1 inh inactive, CtBP-E1A inh inactive, Six1-Eya2 blk inactive, Eya2 inh inactive, CBFb-RUNX1 inh inactive and MBNL1-CUG inh inactive.
Screening O=C(N/N=C/c1cc(Cl)cc(Cl)c1O)c1ccncc1 returned L3MBTL1 inh 28µM, Six1-Eya2 blk -92 and Eya2 inh inactive.

Bioassay records from PubChem BioAssay.
